The structures appear in SMILES notation. Where “and” joins values, the source holds several entries; their conditions need not be identical. Equal entries are not always repeated. This is part of a sample that, as a whole, favours compounds with a hit. Of some 79,000 tested, about 15% had one in any assay. Some compounds were tested as several samples or in several runs, with calls that do not always agree. Calls of active or inactive are those of the source. Rule as the data show it: active = growth inhibition above about 70%; inactive = the rest.

Experiment [1] is described as follows: NCI Yeast Anticancer Drug Screen. Data for the rad50 strain (AID 155).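 Also: 0% = growth of vehicle-only cultures of the same strain.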 To be noted: S. cerevisiae rad50 strain growth inhibition, stronger effect = higher value. The method, boiled down:
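A DNA repair-deficient yeast mutant serves as the test organism; compound-induced growth inhibition is calculated against vehicle-treated cells.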

Experiment [2] is described as follows: NCI Yeast Anticancer Drug Screen. Data for the mec2-1 strain (AID 157). To be noted: S. cerevisiae mec2-1 strain, stronger effect = higher value. The method in brief: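 Mutant yeast (mec2-1) grown with compound; growth inhibition relative to vehicle control reported.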
The nature of experiment [3]: NCI Yeast Anticancer Drug Screen. Data for the sgs1 mgt1 strain (AID 161).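 Also: 0% = growth of cultures given vehicle only.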 As to conditions: S. cerevisiae sgs1 mgt1 strain, stronger effect = higher value. The method in brief:
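Yeast cells carrying a defined DNA-repair defect were exposed to test compounds. Growth inhibition was measured relative to vehicle-treated controls.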

Experiment [4] can be described thus: NCI Yeast Anticancer Drug Screen. Data for the cln2 rad14 strain (AID 165).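 Also: 0% = growth equal to vehicle treated cultures.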 As to conditions: S. cerevisiae cln2 rad14 strain, stronger effect = higher value. The method, boiled down: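 Readout is yeast growth inhibition versus vehicle-treated controls, using a strain with cln2 and rad14 alterations exposed to compound.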
Experiment [5] is described as follows: NCI Yeast Anticancer Drug Screen. Data for the bub3 strain (AID 167). As to conditions: S. cerevisiae bub3 mutant strain, stronger effect = higher value. The method in brief: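 Inhibition values come from growth of compound-treated mutant yeast normalised to vehicle-treated controls.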
The nature of experiment [6]: NCI Yeast Anticancer Drug Screen. Data for the mlh1 rad18 strain (AID 175). To be noted: S. cerevisiae mlh1 rad18 strain growth inhibition, stronger effect = higher value. The method, boiled down: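 Genetically defined yeast (DNA repair-deficient) exposed to compounds; growth inhibition determined relative to vehicle.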
[7] abbreviates: at 5.0 µM (retest, dose inferred, filed as 0.5).
The mark [8] stands for this setting: at 50.0 µM (retest, dose inferred, filed as 5.0).

In the case of `O=C(/C=C/c1ccccn1)c1ccccc1`, the growth inhibition in experiment [1] (setting [7]) is 4% (inactive); in experiment [1] (setting [8]) it was 59% (inactive); in experiment [1] (at 50.0 µM), 9.35% (inactive) and 16.2% (inactive); in experiment [2] (setting [7]), -13% (inactive); in experiment [2] (setting [8]), 28% (inactive); in experiment [2] (at 50.0 µM) it was 40% (inactive) and 16.4% (inactive). Also, the growth inhibition was -1% (inactive) in experiment [3] (setting [7]); 56% (inactive) in experiment [3] (setting [8]); 44.7% (inactive) and 24.4% (inactive) in experiment [3] (at 50.0 µM); 5% (inactive) in experiment [4] (setting [7]); 11% (inactive) in experiment [4] (setting [8]); 7.2% (inactive) and 26.9% (inactive) in experiment [4] (at 50.0 µM). The growth inhibition was -5% (inactive) in experiment [5] (setting [7]); 23% (inactive) in experiment [5] (setting [8]); 47.2% (inactive) and 39.9% (inactive) in experiment [5] (at 50.0 µM); -1% (inactive) in experiment [6] (setting [7]); 29% (inactive) in experiment [6] (setting [8]); 80.7% (active) and 21.1% (inactive) in experiment [6] (at 50.0 µM).
As for `CCn1c(-c2c(Cl)cc(O)cc2Cl)cc2c(Cl)cc(O)cc21`, the growth inhibition in experiment [1] (setting [7]) is 64% (inactive); in experiment [1] (setting [8]), 99% (active); in experiment [1] (at 50.0 µM), 98.1% (active); in experiment [2] (setting [7]), 97% (active); in experiment [2] (setting [8]), 99% (active); in experiment [2] (at 50.0 µM), 99% (active). The growth inhibition is 17% (inactive) in experiment [3] (setting [7]); 98% (active) in experiment [3] (setting [8]); 98.5% (active) in experiment [3] (at 50.0 µM); 13% (inactive) in experiment [4] (setting [7]); 98% (active) in experiment [4] (setting [8]); 98.5% (active) in experiment [4] (at 50.0 µM). Besides, the growth inhibition was 11% (inactive) in experiment [5] (setting [7]); 96% (active) in experiment [5] (setting [8]); 98% (active) in experiment [5] (at 50.0 µM); 22% (inactive) in experiment [6] (setting [7]); 94% (active) in experiment [6] (setting [8]); 98.6% (active) in experiment [6] (at 50.0 µM).
For the compound `CC(=O)OC1COC(n2c(N)c(C#N)c(-c3ccccc3)c(C#N)c2=S)C(OC(C)=O)C1OC(C)=O` (centres undefined), the growth inhibition in experiment [1] (setting [7]) was -10% (inactive) and 1% (inactive); in experiment [1] (setting [8]), 3% (inactive) and 74% (active); in experiment [1] (at 50.0 µM) it was 25.8% (inactive) and 46% (inactive); in experiment [2] (setting [7]), -12% (inactive) and 1% (inactive); in experiment [2] (setting [8]), 3% (inactive) and 57% (inactive); in experiment [2] (at 50.0 µM), 16.4% (inactive) and 40.7% (inactive). For the same compound, the growth inhibition in experiment [3] (setting [7]) is -7% (inactive) and 2% (inactive); in experiment [3] (setting [8]), 16% (inactive) and 48% (inactive); in experiment [3] (at 50.0 µM), 73.2% (active) and 65% (inactive); in experiment [4] (setting [7]) it was -18% (inactive) and 1% (inactive); in experiment [4] (setting [8]), -17% (inactive) and 61% (inactive); in experiment [4] (at 50.0 µM), -6.15% (inactive) and 14.3% (inactive). Further, the growth inhibition in experiment [5] (setting [7]) was -11% (inactive) and 4% (inactive); in experiment [5] (setting [8]) it was -33% (inactive) and 79% (active); in experiment [5] (at 50.0 µM), 35.7% (inactive) and 4.05% (inactive); in experiment [6] (setting [7]), -7% (inactive) and -2% (inactive); in experiment [6] (setting [8]), 8% (inactive) and 73% (active); in experiment [6] (at 50.0 µM) it was 62.9% (inactive) and 56.9% (inactive).
On to `CCCn1cnc2c(SCc3ccc(Cl)cc3)nc(N)nc21`, for which the growth inhibition in experiment [1] (setting [7]) was -7% (inactive); in experiment [1] (setting [8]), 21% (inactive); in experiment [1] (at 50.0 µM), 96.9% (active); in experiment [2] (setting [7]) it was -5% (inactive); in experiment [2] (setting [8]) it was -10% (inactive); in experiment [2] (at 50.0 µM) it was 97.5% (active). Further, the growth inhibition in experiment [3] (setting [7]) was -3% (inactive); in experiment [3] (setting [8]) it was 16% (inactive); in experiment [3] (at 50.0 µM), 96.2% (active); in experiment [4] (setting [7]) it was -32% (inactive); in experiment [4] (setting [8]), -64% (inactive); in experiment [4] (at 50.0 µM), 92.8% (active). Further, the growth inhibition was -20% (inactive) in experiment [5] (setting [7]); 7% (inactive) in experiment [5] (setting [8]); 97% (active) in experiment [5] (at 50.0 µM); -6% (inactive) in experiment [6] (setting [7]); 36% (inactive) in experiment [6] (setting [8]); 98% (active) in experiment [6] (at 50.0 µM).
Turning to `COc1cc2c3c(c1)SCCC(=O)N3CCN2`, the growth inhibition in experiment [1] (setting [7]) was 17% (inactive); in experiment [1] (setting [8]), 17% (inactive); in experiment [1] (at 50.0 µM), 71.7% (active); in experiment [2] (setting [7]) it was 4% (inactive); in experiment [2] (setting [8]), 4% (inactive); in experiment [2] (at 50.0 µM), 81.2% (active). Further, the growth inhibition in experiment [3] (setting [7]) is 15% (inactive); in experiment [3] (setting [8]) it was 15% (inactive); in experiment [3] (at 50.0 µM), -22.6% (inactive); in experiment [4] (setting [7]), -4% (inactive); in experiment [4] (setting [8]), -4% (inactive); in experiment [4] (at 50.0 µM) it was 80.4% (active). The growth inhibition in experiment [5] (setting [7]) was 0% (inactive); in experiment [5] (setting [8]), 0% (inactive); in experiment [5] (at 50.0 µM) it was 73.3% (active); in experiment [6] (setting [7]), 14% (inactive); in experiment [6] (setting [8]), 14% (inactive); in experiment [6] (at 50.0 µM), 45.7% (inactive).
Consider `O=C(CC1(O)C(=O)Nc2ccccc21)c1ccc(Cl)c(Cl)c1` (centres undefined), for which the growth inhibition in experiment [1] (setting [7]) was -5% (inactive); in experiment [1] (setting [8]) it was 26% (inactive); in experiment [1] (at 50.0 µM), 84% (active); in experiment [2] (setting [7]) it was -4% (inactive); in experiment [2] (setting [8]), 29% (inactive); in experiment [2] (at 50.0 µM) it was 39% (inactive). Besides, the growth inhibition in experiment [3] (setting [7]) was 1% (inactive); in experiment [3] (setting [8]) it was 41% (inactive); in experiment [3] (at 50.0 µM), 73.4% (active); in experiment [4] (setting [7]), -5% (inactive); in experiment [4] (setting [8]) it was -12% (inactive); in experiment [4] (at 50.0 µM), 72% (active). Further, the growth inhibition was -4% (inactive) in experiment [5] (setting [7]); 31% (inactive) in experiment [5] (setting [8]); 77.2% (active) in experiment [5] (at 50.0 µM); -4% (inactive) in experiment [6] (setting [7]); 31% (inactive) in experiment [6] (setting [8]); 88.3% (active) in experiment [6] (at 50.0 µM).
For `Nc1ccc([N+](=O)[O-])c(S(=O)(=O)O)c1`, the growth inhibition in experiment [1] (setting [7]) was -160% (inactive); in experiment [1] (setting [8]), -143% (inactive); in experiment [1] (at 50.0 µM) it was 60.8% (inactive) and -0.9% (inactive); in experiment [2] (setting [7]) it was -46% (inactive); in experiment [2] (setting [8]), -47% (inactive); in experiment [2] (at 50.0 µM) it was 28.6% (inactive) and -3.55% (inactive). The growth inhibition is -60% (inactive) in experiment [3] (setting [7]); -54% (inactive) in experiment [3] (setting [8]); 46% (inactive) and 3.45% (inactive) in experiment [3] (at 50.0 µM); -56% (inactive) in experiment [4] (setting [7]); -53% (inactive) in experiment [4] (setting [8]); 40.2% (inactive) and -6.5% (inactive) in experiment [4] (at 50.0 µM). For the same compound, the growth inhibition is -71% (inactive) in experiment [5] (setting [7]); -57% (inactive) in experiment [5] (setting [8]); 78.8% (active) and -31.6% (inactive) in experiment [5] (at 50.0 µM); -139% (inactive) in experiment [6] (setting [7]); -104% (inactive) in experiment [6] (setting [8]); 64.6% (inactive) and 6.45% (inactive) in experiment [6] (at 50.0 µM).
For the compound `CC(=O)OCC(OC(C)=O)C(OC(C)=O)C(OC(C)=O)C(OC(C)=O)C(/C=N/Nc1ccccc1)=N/Nc1ccccc1` (centres undefined), the growth inhibition is 21% (inactive) and -14% (inactive) in experiment [1] (setting [7]); 90% (active) and 4% (inactive) in experiment [1] (setting [8]); 94.8% (active) and 57.6% (inactive) in experiment [1] (at 50.0 µM); 4% (inactive) and 1% (inactive) in experiment [2] (setting [7]); 68% (inactive) and -7% (inactive) in experiment [2] (setting [8]); 48.1% (inactive) and 4.7% (inactive) in experiment [2] (at 50.0 µM). Besides, the growth inhibition was -12% (inactive) and -18% (inactive) in experiment [3] (setting [7]); 50% (inactive) and 9% (inactive) in experiment [3] (setting [8]); 47.8% (inactive) and 6.1% (inactive) in experiment [3] (at 50.0 µM); 23% (inactive) and 0% (inactive) in experiment [4] (setting [7]); 86% (active) and 1% (inactive) in experiment [4] (setting [8]); 44.4% (inactive) and 29.6% (inactive) in experiment [4] (at 50.0 µM). In addition, the growth inhibition in experiment [5] (setting [7]) was 7% (inactive) and -3% (inactive); in experiment [5] (setting [8]), 87% (active) and -12% (inactive); in experiment [5] (at 50.0 µM), 86.3% (active) and 18.7% (inactive); in experiment [6] (setting [7]) it was 26% (inactive) and -3% (inactive); in experiment [6] (setting [8]), 93% (active) and -1% (inactive); in experiment [6] (at 50.0 µM), 95.2% (active) and 40.5% (inactive).

These data come from PubChem BioAssay (NCI).
